KB-3-1 cytotox: kills parental KB-3-1 adenocarcinoma cells | KB-3-1 viability, CellTiter-Glo ATP luminescence, 72 h | Potency, µM (series often up to 46.1 µM), hits mostly cytotoxic | 400,000 tested, 1.4% active; note: % is set by controls: 0 for no effect and ±100 for the full control effect; nearly all actives have a fitted effect of over 60% in size
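KB-3-1 parental drug-naive adenocarcinoma cells in DMEM/10% FBS, incubated 72 h at 37 C with pin-transferred compounds across a concentration series. Viability by CellTiter-Glo luminescence; concentration-response curves fitted after normalization.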
S2 tox: viability counter-screen for ATXN expression inhibitors; AID 651635; S2 cells (HEK-293 line with an ATXN2-luciferase reporter) viability, CellTiter-Fluor protease fluorescence, 24 h; 400,000 tested, 0.49% active; Potency, µM (highest dose often 56.7 µM), most hits filed as cytotoxic; note: nearly all actives have a fitted effect of over 40% in size
KB-V1 MDR tox: KB-V1 MDR subline cytotoxicity; KB-V1 MDR cells viability, CellTiter-Glo, 72 h; Potency, µM (series often up to 46.1 µM), usual class: cytotoxic; 400,000 tested, 3.4% active; note: % is set by controls: 0 for no effect and ±100 for the full control effect; nearly all actives have a fitted effect of over 60% in size
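qHTS viability screen in drug-selected KB-V1 MDR cells: 72 h compound treatment at 37 degrees C, ATP luminescence end point.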
ATXN2 expr inh: inhibitors of ATXN2 expression; 360,000 tested, 0.72% active; HEK-293 ATXN2-luciferase reporter, luminescence, 24 h; Potency, µM (titrated, usually from 57 µM), without a hit: at the top dose activity change, negative = inhibition, hits mostly inhibitors; note: % is set by controls: 0 for no effect and ±100 for the full control effect; nearly all actives have a fitted effect of over 55% in size
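qHTS (up to 57 uM final) was run with 24 h compound exposure of reporter cells at 37 °C. Each well was multiplexed: SteadyGlo luminescence measured ATXN2-luciferase expression after a fluorogenic Gly-Phe-AFC viability readout (25 uM final).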
HT1080NT lethal: kills 2HG-producing HT-1080-NT fibrosarcoma cells; HT-1080-NT fibrosarcoma viability, CellTiter-Glo ATP luminescence, 48 h; Potency, µM (top dose mostly 46.1 µM), inactives show top-dose activity, negative = less viability, actives largely listed as cytotoxic; 360,000 tested, 1.6% active; AID 686970;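 note: NT is the 2HG producing partner of a matched IDH1 knockdown line; 0% = DMSO-treated cells and -100% = media-only wells without cells; nearly all actives have a fitted effect of over 55% in size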
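Compounds were tested in concentration-response format on HT-1080-NT cells for 48 hours at 37 degrees C. Cell viability came from CellTiter-Glo luminescence; curves were classified by r2, response magnitude and activity.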
HT1080 IDH1KD tx: kills HT-1080 cells with IDH1 knockdown | AID 686971 | 360,000 tested, 2% active | HT-1080 IDH1 knockdown viability, ATP luminescence, 48 h | Potency, µM (highest dose often 46.1 µM), without a hit: top-dose activity, negative = toxicity, usual class: cytotoxic;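 note: 0% = DMSO wells and -100% = cell-free medium wells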
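In this qHTS, HT-1080 cells depleted of IDH1 are exposed for 48 h at 37 °C to compound titrations. Toxicity is scored from CellTiter-Glo luminescence, with DMSO as full viability and medium alone as none.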
Active calls of the source: *; i = inactive; ? = inconclusive; . = not tested or not shown; ! = repeats disagree. An excerpt weighted towards active compounds, which were near 6.2% of everything screened. Calls come from the whole dose curve; as a rule, active = well fitted curve in the direction sought with a large enough effect; inconclusive = small, poorly fitted or top-dose-only effect, or another doubt; inactive = no such curve, though single readings can be large; an effect the other way counts as inactive or inconclusive. Potency is the fitted concentration of half-maximal effect.

SMILES	KB-3-1 cytotox	S2 tox	KB-V1 MDR tox	ATXN2 expr inh	HT1080NT lethal	HT1080 IDH1KD tx
CC(=O)c1cc2c(cc1NC(=O)c1cc(C)nn1-c1ccccc1)OCO2	5.8µM*	i	i	-8%	0%	-7%
O=C(Nc1cc(Sc2nc3ccccc3s2)cc([N+](=O)[O-])c1)c1ccccc1	?	i	?	-23%	-22%	-25%
Nc1c(C(=O)c2ccccc2)sc2c1c(=O)[nH]c(=O)n2-c1ccccc1	i	i	15µM*	-4%	-12%	-18%
COc1ccccc1C(=O)Nc1ccc2c(c1)nc(CCNC(C)=O)n2C	i	i	i	14%	24%	14%
O=C(Nc1nnc(COc2ccccc2F)s1)Nc1ccccc1F	i	i	i	-6%	?	?
COc1ccc(NC(=O)/C(C#N)=C/c2ccc(C)o2)cc1	i	i	i	62%	.	.
FC(F)(F)c1cnc(NNC(=S)Nc2ccccc2Cl)c(Cl)c1	16µM*	i	?	6µM*	?	?
C[C@H](CO)N1C[C@H](C)[C@@H](CN(C)C(=O)c2cnccn2)Oc2cc(C#CCC3CCCC3)ccc2S1(=O)=O	i	i	i	-22%	1%	-2%
O=C(NCC(c1cccs1)N1CCOCC1)c1ccc(Cl)cc1 (centres undefined)	?	i	?	-17%	?	?
Cc1nn(-c2ccc([N+](=O)[O-])cc2)c2c1C(c1cccc(Br)c1)N1C(=N2)C(=O)Nc2ccccc21 (centres undefined)	i	?	?	-14%	2%	1%
CCOC(=O)c1ccc(NS(=O)(=O)c2cc3c(cc2C)n(C)c(=O)c(=O)n3C)cc1	i	i	?	2%	.	.
CCc1cccc(NC(=O)c2c(N3CCCC3=O)c3cc(C)ccc3n2C)c1	?	i	18µM*	-35%	.	.
CCOC(=O)c1ccc(NS(=O)(=O)c2cn(C)c(C)n2)cc1	i	i	i	4%	.	.
CCOc1ccc(N(CC(=O)Nc2ccccc2C)S(=O)(=O)c2c(C)noc2C)cc1	5.8µM*	i	?	-13%	4.6µM*	3.7µM*
COc1ccc(C)cc1NC(=O)CNc1ccccc1CN(C)C1CCCCC1	i	i	i	-16%	-24%	?
CS(=O)(=O)N1CCc2cc(S(=O)(=O)Nc3ccc4c(c3)OCCO4)ccc21	?	i	21µM*	-15%	?	-22%
Cc1ccc(-n2c(Cc3cccn3C)nnc2SCC(=O)NCc2ccc3c(c2)OCO3)cc1	?	i	15µM*	-14%	7%	-2%
COc1ccc(NC(=O)COc2cc(C)cc(C)c2)cc1S(=O)(=O)N1CCCCC1	?	i	18µM*	-26%	?	?
CCCN1CNc2c(c(=O)[nH]c(=S)n2CCc2ccccc2C)C1	.	.	.	.	12%	22%
COc1ccccc1N(Cc1ccccc1)S(=O)(=O)c1cccc(C(=O)Nc2cc(C)ccn2)c1	16µM*	?	i	?	-24%	?
O=C(CSc1nnc(Cn2nnc3ccccc32)o1)Nc1ccc(Cl)cc1	i	i	i	3%	6%	13%
Cc1cc(C(=O)N2CCN(c3ccc(C(F)(F)F)cn3)CC2)c(C)o1	i	i	?	.	?	-5%
CCC(C)c1ccccc1NC(=O)COC(=O)c1ccc2[nH]c3c(c2c1)CCCC3 (centres undefined)	?	?	21µM*	?	-30%	?
Cc1ccccc1NC(=S)N=Nc1c(O)n(C)c2ccc(S(=O)(=O)N3CCOCC3)cc12	?	i	?	-39%	?	21µM*
CCOC(=O)c1cccc(NC(=O)CN(c2ccc(OC)cc2)S(=O)(=O)c2c(C)noc2C)c1	i	i	9.2µM*	1%	1%	2%
Cc1ccc(Cc2cnc(NC(=O)/C(C#N)=C/c3ccc(-c4ccc([N+](=O)[O-])cc4)o3)s2)cc1	?	.	?	16µM*	-1%	1%
CCCCC[C@@H](C)N1C[C@@H](COCc2ccccc2)Oc2cc(N3CC[C@H](N(C)C)C3)ccc2S1(=O)=O	?	.	?	?	21µM*	?
O=C(NCc1ccc(Cl)cc1)N1CCN(Cc2ccccc2)CC1	?	i	16µM*	.	-20%	?
